Screening data: PubChem, The Scripps Research Institute Molecular Screening Center
ZTA DNA inh – ZTA (EBV) inhibition in EBNA-1 counter-screen; inhibition, % at 11 µM; ZTA-DNA binding, fluorescence polarization; P03206; AID 2234; 0.15% of 320,000 active; in the data active = inhibition above about 33%
PAD4 inh – human PAD4 inhibitors, primary screen, biochemical, fluorescence polarization, 1536-well format. recombinant PAD4, RCA probe fluorescence polarization. 0.41% of 330,000 active. inhibition, % at 6.36 µM;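 active = percent inhibition above a cutoff equal to the mean of all tested compounds plus 3 SD, cut at about 15% in these data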
EBNA-1 inhibitor – EBNA-1 DNA-binding inhibitors, primary screen, biochemical, fluorescence polarization; AID 1950, 2009; inhibition, % at 14.8 µM; 0.34% of 300,000 active; in the data active = inhibition above about 28%
LYPLA1 inh – LYPLA1 inhibitors, primary screen, counter-screen for PME1 inhibitor project, biochemical, fluorescence polarization, FP-Rh probe ABPP; inhibition, % at 5.9 µM; recombinant LYPLA1; Acyl-protein thioesterase 1 (Homo sapiens), O75608; 0.16% of 320,000 active;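 active = inhibition above the mean of all tested compounds plus 3 SD, set per campaign, cut at about 14% in these data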;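 note: inhibitors block serine hydrolase probe labeling of LYPLA1 so polarization falls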
Target sequence (O75608 whole entry, looked up): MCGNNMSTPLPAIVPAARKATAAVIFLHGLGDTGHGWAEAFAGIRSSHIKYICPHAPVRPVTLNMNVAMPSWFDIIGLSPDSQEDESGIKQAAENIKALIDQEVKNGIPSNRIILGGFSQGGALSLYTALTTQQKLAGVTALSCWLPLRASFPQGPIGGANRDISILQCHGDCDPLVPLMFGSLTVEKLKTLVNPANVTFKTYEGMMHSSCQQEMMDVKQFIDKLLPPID
GSTO1 inh – inhibitors of recombinant GSTO1, primary screen, counter-screen for RBBP9 inhibitor project, biochemical, fluorescence polarization; Glutathione S-transferase omega-1 (Homo sapiens), P78417; activity-based probe fluorescence polarization; inhibition, % at 5.96 µM; 1.1% of 300,000 active; AID 1974, 2009;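 active = inhibition above the campaign mean inhibition plus 3 SD, cut at about 35% in these data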
Target sequence (P78417 whole entry, looked up): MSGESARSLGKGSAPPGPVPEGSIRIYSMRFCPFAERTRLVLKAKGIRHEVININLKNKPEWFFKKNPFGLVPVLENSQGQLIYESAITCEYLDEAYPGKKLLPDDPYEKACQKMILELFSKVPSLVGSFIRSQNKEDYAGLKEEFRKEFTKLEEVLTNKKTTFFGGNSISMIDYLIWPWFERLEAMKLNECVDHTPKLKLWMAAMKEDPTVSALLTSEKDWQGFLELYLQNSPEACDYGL
LYPLA2 inh – LYPLA2 inhibitors, primary screen, counter-screen for PME1 inhibitor project, biochemical, fluorescence polarization, FP-Rh probe ABPP | Acyl-protein thioesterase 2 (Homo sapiens), O95372 | recombinant LYPLA2 | inhibition, % at 5.9 µM | 0.38% of 320,000 active;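 active = inhibition above the screen-wide mean plus 3 SD, limit set per campaign, cut at about 26% in these data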
A number is an active result; ! = a repeat was not active. Compounds with a hit are over-represented: about 1.7% of the library has one in this group of screens.

`O=C(c1ccoc1)N1CCC(CO)(CCc2ccccc2)CC1` gave ZTA DNA inh inactive, PAD4 inh inactive, EBNA-1 inhibitor inactive, LYPLA1 inh inactive, GSTO1 inh inactive and LYPLA2 inh inactive.
`COC(=O)c1ccc(N2NC(=O)/C(=C/c3cc(OC)c(O)c(OC)c3)C2=O)cc1` gave ZTA DNA inh inactive, PAD4 inh inactive, EBNA-1 inhibitor inactive, LYPLA1 inh inactive, GSTO1 inh 37 and LYPLA2 inh inactive.
For O=[N+]([O-])c1ccc(/C=N/n2c(CO)nc3ccccc32)s1 the results were ZTA DNA inh inactive, PAD4 inh inactive, EBNA-1 inhibitor inactive, LYPLA1 inh inactive, GSTO1 inh 37 and LYPLA2 inh inactive.
CC1CCCC(C)N1CCNC(=O)CCc1nnc2n(Cc3ccccc3)c(=O)c3ccccc3n12 (stereo not drawn) was read as ZTA DNA inh inactive, PAD4 inh inactive, EBNA-1 inhibitor inactive, LYPLA1 inh inactive, GSTO1 inh inactive and LYPLA2 inh inactive.
For CCCc1cc(=O)oc2cc(C)cc(OC(C)C(=O)NCc3ccccn3)c12 (stereo not drawn) the results were ZTA DNA inh inactive, PAD4 inh inactive, EBNA-1 inhibitor inactive, LYPLA1 inh inactive, GSTO1 inh inactive and LYPLA2 inh inactive.
Screening CSc1ccc(/C=N\Nc2nncn2N)cc1 returned ZTA DNA inh inactive, PAD4 inh 42, EBNA-1 inhibitor inactive, LYPLA1 inh inactive, GSTO1 inh inactive and LYPLA2 inh inactive.
For N#Cc1c(N)nc2c3c(sc(=N)c2c1N)NC(=O)CC3c1c(F)cccc1Cl (stereo not drawn) the results were ZTA DNA inh inactive, PAD4 inh inactive, EBNA-1 inhibitor inactive, LYPLA1 inh inactive, GSTO1 inh 35 and LYPLA2 inh inactive.
CCSc1nnc(NC(=O)CSc2nc(CC)nc3c2c(=O)n(C)c(=O)n3C)s1 was read as ZTA DNA inh inactive, PAD4 inh inactive, EBNA-1 inhibitor inactive, LYPLA1 inh inactive, GSTO1 inh 36 and LYPLA2 inh inactive.
C[C@H]1C(=O)N(C)CCN1C(=O)c1cccc(OC2CCN(CC(C)(C)C)CC2)c1 was read as ZTA DNA inh inactive, PAD4 inh inactive, EBNA-1 inhibitor inactive, LYPLA1 inh inactive, GSTO1 inh inactive and LYPLA2 inh inactive.
For Oc1ccc(/C=N\Nc2cc(N3CCOCC3)nc(N3CCOCC3)n2)c(O)c1 the results were ZTA DNA inh inactive, PAD4 inh inactive, EBNA-1 inhibitor inactive, LYPLA1 inh inactive, GSTO1 inh inactive and LYPLA2 inh inactive.
Screening Oc1ccc(NCc2cccc(OCc3ccc(F)cc3)c2)cc1 returned ZTA DNA inh inactive, PAD4 inh inactive, EBNA-1 inhibitor inactive, LYPLA1 inh inactive, GSTO1 inh 77 and LYPLA2 inh inactive.
Screening COc1ccc(CC(=O)OCc2csc(CC(=O)Nc3ccc(C)cc3)n2)cc1 returned PAD4 inh inactive.
`Cc1ccc2[nH]c(C(=O)N3CCOCC3)cc2c1` gave ZTA DNA inh inactive, PAD4 inh inactive, EBNA-1 inhibitor inactive, LYPLA1 inh inactive, GSTO1 inh inactive and LYPLA2 inh inactive.
Screening Cc1nc2ccccc2n1/N=C/c1ccc([N+](=O)[O-])s1 returned ZTA DNA inh inactive, PAD4 inh inactive, EBNA-1 inhibitor inactive, LYPLA1 inh inactive, GSTO1 inh 47 and LYPLA2 inh inactive.
`COc1ccc(CN2C(=O)Cc3c2nc(N)c2c(N)nc(N4CCCCC4)c(C#N)c32)cc1` gave ZTA DNA inh inactive, PAD4 inh inactive, EBNA-1 inhibitor inactive, LYPLA1 inh inactive, GSTO1 inh 48 and LYPLA2 inh inactive.
`Cc1ccc(NC(=O)CSCC(=O)NNC(=O)c2nn(C)c(=O)c3ccccc23)cc1` gave ZTA DNA inh inactive, PAD4 inh inactive, LYPLA1 inh inactive and LYPLA2 inh inactive.
O=C(COc1ccc(S(=O)(=O)NC2CCCCC2)cc1)NC1CCCC1 was read as ZTA DNA inh inactive, PAD4 inh inactive, EBNA-1 inhibitor inactive, LYPLA1 inh inactive, GSTO1 inh inactive and LYPLA2 inh inactive.
Cn1c(=O)oc2cc(S(=O)(=O)NCCc3ccccc3)ccc21 was read as ZTA DNA inh inactive, PAD4 inh inactive, EBNA-1 inhibitor inactive, LYPLA1 inh inactive, GSTO1 inh 35 and LYPLA2 inh inactive.
CCCCN1C(=O)C(=O)NC[C@@H]1CCCCN was read as ZTA DNA inh inactive, PAD4 inh inactive, EBNA-1 inhibitor inactive, LYPLA1 inh inactive, GSTO1 inh inactive and LYPLA2 inh inactive.
For Cc1sc2nc(C(C)C)nc(SCC(=O)NC3CC3)c2c1C the results were ZTA DNA inh 69, PAD4 inh inactive, EBNA-1 inhibitor 129, LYPLA1 inh inactive, GSTO1 inh inactive and LYPLA2 inh inactive.
Screening CC(C)OC(=O)CSc1nnc(-c2ccccn2)n1-c1ccccc1 returned ZTA DNA inh inactive, PAD4 inh inactive, EBNA-1 inhibitor inactive, LYPLA1 inh inactive, GSTO1 inh 37 and LYPLA2 inh inactive.
For COc1ccc(CCNc2cc(C)[nH]c(=O)c2)cc1OC the results were ZTA DNA inh inactive, PAD4 inh inactive, EBNA-1 inhibitor inactive, LYPLA1 inh inactive, GSTO1 inh inactive and LYPLA2 inh inactive.
COc1ccc(OC)c(-c2cc(C3CCN(C(=O)OC(C)(C)C)CC3)[nH]n2)c1 was read as ZTA DNA inh inactive, PAD4 inh inactive, EBNA-1 inhibitor inactive, LYPLA1 inh inactive, GSTO1 inh inactive and LYPLA2 inh inactive.
`COc1ccc(N2CSC3=C(C#N)C(c4cc(OC)c(OC)cc4OC)CC(=O)N3C2)c(OC)c1` (stereo not drawn) gave ZTA DNA inh inactive, PAD4 inh inactive, EBNA-1 inhibitor inactive, LYPLA1 inh inactive, GSTO1 inh 39 and LYPLA2 inh inactive.
For CN(Cc1ccccc1)S(=O)(=O)c1ccc(Cl)c(C(=O)NCc2ccncc2)c1 the results were ZTA DNA inh inactive, PAD4 inh inactive, EBNA-1 inhibitor inactive, LYPLA1 inh inactive, GSTO1 inh inactive and LYPLA2 inh inactive.
Cc1nc2ccccc2n1/N=C/c1ccc([N+](=O)[O-])o1 was read as ZTA DNA inh inactive, PAD4 inh inactive, EBNA-1 inhibitor inactive, LYPLA1 inh inactive, GSTO1 inh 37 and LYPLA2 inh inactive.
For Cc1c(C(=O)O)oc2ccc(S(=O)(=O)NCCC3=CCCCC3)cc12 the results were ZTA DNA inh inactive, PAD4 inh inactive, EBNA-1 inhibitor inactive, LYPLA1 inh inactive, GSTO1 inh 37 and LYPLA2 inh inactive.
For COc1ccc(C2/C=C\CN(C(=O)Nc3ccccc3)CC(=O)N2Cc2ccc(F)cc2)cc1 (stereo not drawn) the results were ZTA DNA inh inactive, PAD4 inh inactive, EBNA-1 inhibitor inactive, LYPLA1 inh inactive, GSTO1 inh 36 and LYPLA2 inh inactive.
For CCOc1ccc(NC(=O)c2ccc(OC)cc2)cc1 the results were ZTA DNA inh inactive, PAD4 inh inactive, EBNA-1 inhibitor inactive, LYPLA1 inh inactive, GSTO1 inh inactive and LYPLA2 inh inactive.
